Our source for the growth values is PubChem BioAssay (NCI).

The structures appear in SMILES notation. “And” between values parts separate entries of the source, which are not always exact repeats. Equal entries are not always repeated. Compounds without any hit were thinned out: in the full panel of roughly 83,000, 20% have a hit.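 Step 1: grow cells in 96-well plates. Step 2: add test compound at a single concentration. Step 3: incubate 48 h. Step 4: record percent growth.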 The source made the active and inactive calls. Rule for the calls: active = growth percent below 10; inactive = the rest.

In this assay the test system is MDA-MB-468 breast. In words: NCI-60 one-dose screen, 48 h (100 = growth as untreated, 0 = no growth, -100 = all killed). The following applies: 10 µM unless noted.
Take `O=C1CCNC1`: the growth is 107% (inactive).
As to `COc1cc(C2C=C(c3ccc(Cl)c(Cl)c3)N=C3SC(C)=CN32)cc(OC)c1OC` (stereo not given), the growth was 62.5% (inactive).
Turning to `C=C(C)[C@@H]1CC[C@]2(COC)CC[C@]3(C)[C@H](CC[C@@H]4[C@@]5(C)CCCNC(C)(C)[C@@H]5CC[C@]43C)[C@@H]12`, the growth is -50.5% (active).
Consider `CCc1nc2cc(F)c(/C=C/C(=O)NO)cc2c(=O)n1CCc1ccccc1`, for which the growth was 4.28% (active).
As for `Nc1c(C(=O)Nc2cccc3ncccc23)sc2nc3c(cc12)CN(Cc1ccccc1)CC3`, the growth was 31.4% (inactive).
In the case of `COc1ccc(-c2c(C#N)cnc(N)c2-c2nc3cc(C)c(C)cc3[nH]2)cc1`, the growth was 57.9% (inactive).
As for `CCOC(=O)C1=C(CCl)N(C)C(=O)NC1c1ccc2c(c1)OCO2` (stereo not given), the growth was 24.1% (inactive).
In the case of `O=C1ON=[N+](c2ccc(Cc3ccc([N+]4=NOC(=O)C4CN4CCOCC4)cc3)cc2)C1CN1CCOCC1` (stereo not given), the growth was 11.4% (inactive).
As to `CC(C)(O)Cn1cc(-c2ccc3nc(OC4CC4)ccc3c2)c2c(N)ncnc21`, the growth was 89.1% (inactive) and 50.9% (inactive).
Turning to `C[n+]1c2ccccc2nc2c(N)cc(N)cc21`, the growth was -5.14% (active).
With `CN1CCC(CNc2ccc3ncc(-c4cccc(OC(F)(F)F)c4)n3n2)CC1`, the growth is -84.8% (active).
Consider `CCCc1cc(NC)nc(S(=O)(=O)CC)n1`, for which the growth is 119% (inactive).
With `CC1CCC(C(C)(C)[N+](C)(C)C)CC1` (stereo not given), the growth was 120% (inactive).
In the case of `N#Cc1ccc2nc[nH]c2c1`, the growth was 87.6% (inactive).
Turning to `O=C1/C=C/[C@@H](O)[C@@H]2C[C@@H](O)C[C@H]2/C=C/CCC[C@H](CCO)O1`, the growth was -54.5% (active).
